# Results filed as inconclusive are left out. Calls of active or inactive are those of the source. The calls were made as follows: active = hit-call score of the fitted dose curve at least 0.9, where 1 is the maximum; inconclusive = response in the unintended direction; inactive = score below 0.9.
# Tests used:
# [1] = TOX21_p53_BLA_p2_viability: Viability Assessment in the Tox21 HCT-116 p53 Agonism Beta-lactamase Assay, Phase 2 (AID 2283591);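 also: compound exposure lasted 16 h at 37 °C; actives lower the ATP signal meaning cytotoxicity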
# Summary of the method: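 HCT116 p53-bla cells, 4000/well, dosed after 5 h plating (217-fold dilution of DMSO stocks) and incubated 16 h at 37C. Viability taken as cellular ATP by CellTiter-Glo luminescence after 30 min RT; signal loss marks cytotoxicity.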
# [2] = molecular target: Cellular tumor antigen p53 (Homo sapiens) (UniProt P04637); experiment: TOX21_p53_BLA_p2_ratio: Tox21 HCT-116 p53 Agonism Beta-lactamase Assay, Ratio, Phase 2 (AID 2283592)
# Summary of the method: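 Ratio endpoint: beta-lactamase cleavage of CCF4-AM, blue (460 nm) over green (530 nm). HCT116 reporter line; 16 h treatment, 37C; substrate 2 h RT.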
# [3] = TOX21_p53_BLA_p3_viability: Viability Assessment in the Tox21 HCT-116 p53 Agonism Beta-lactamase Assay, Phase 3 (AID 2283593);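 also: cells exposed to compound for 16 h before reading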
# Summary of the method: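 HCT116 cells, 4000/well, dosed 5 h after plating by pin transfer (217-fold dilution from DMSO stock) and incubated 16 h at 37C, 5% CO2. Viability read as ATP luminescence with CellTiter-Glo after 30 min at room temperature.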
# [4] = molecular target: Cellular tumor antigen p53 (Homo sapiens) (UniProt P04637); experiment: TOX21_p53_BLA_p3_ratio: Tox21 HCT-116 p53 Agonism Beta-lactamase Assay, Ratio, Phase 3 (AID 2283596)
# Summary of the method: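 Cells were seeded at 4000/well, rested 5 h at 37C, then dosed with DMSO compound solutions (217-fold dilution) for 16 h. CCF4-AM substrate was loaded for 2 h at room temperature, and the 460/530 nm emission ratio was fitted for gain of signal versus DMSO.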
# [5] = TOX21_p53_BLA_p4_viability: Viability Assessment in the Tox21 HCT-116 p53 Agonism Beta-lactamase Assay, Phase 4 (AID 2283597);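 also: hits lower the luminescence signal meaning cytotoxicity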
# Summary of the method: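 Cytotoxicity was inferred from loss of CellTiter-Glo luminescence. HCT116 cells had been dosed with compounds after 5 h plating, incubated 16 h at 37C and 5% CO2, and exposed to the CCF4-AM substrate for 2 h.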
# [6] = TOX21_p53_BLA_p5_viability: Viability Assessment in the Tox21 HCT-116 p53 Agonism Beta-lactamase Assay, Phase 5 (AID 2283600)
# Summary of the method: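 Luciferase-coupled ATP quantitation of cells treated for 16 h (37C, 5% CO2) with test chemicals delivered in DMSO via a 217-fold dilution; 4000 cells/well; reagent incubated 30 min at room temperature before luminescence reading.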
# [7] = molecular target: Cellular tumor antigen p53 (Homo sapiens) (UniProt P04637); experiment: TOX21_p53_BLA_p4_ratio: Tox21 HCT-116 p53 Agonism Beta-lactamase Assay, Ratio, Phase 4 (AID 2283601)
# Summary of the method: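 HCT-116 p53 beta-lactamase reporter cells (4000/well) preincubated 5 h, then compound (217-fold dilution of DMSO stock) for 16 h at 37C. CCF4-AM substrate added 2 h at room temperature; 460/530 nm emission ratio fitted upward versus DMSO.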
# [8] = ACEA_ER_AUC_viability: ACEA Biosciences xCELLigence Real-Time Cell Analysis on Estrogen Receptor Agonism for Viability (AID 2283782);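 also: hit means loss of impedance signal meaning reduced cell growth or viability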
# Summary of the method: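 Read-out: real-time electrical impedance (RT-CES) area under curve, loss of signal taken as reduced viability, normalized to DMSO baseline. T-47D cells, charcoal-stripped serum medium, compounds up to 100 uM final, continuous exposure, 80 h.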
# Chain of Cellular tumor antigen p53 (Homo sapiens) (P04637 whole entry, looked up): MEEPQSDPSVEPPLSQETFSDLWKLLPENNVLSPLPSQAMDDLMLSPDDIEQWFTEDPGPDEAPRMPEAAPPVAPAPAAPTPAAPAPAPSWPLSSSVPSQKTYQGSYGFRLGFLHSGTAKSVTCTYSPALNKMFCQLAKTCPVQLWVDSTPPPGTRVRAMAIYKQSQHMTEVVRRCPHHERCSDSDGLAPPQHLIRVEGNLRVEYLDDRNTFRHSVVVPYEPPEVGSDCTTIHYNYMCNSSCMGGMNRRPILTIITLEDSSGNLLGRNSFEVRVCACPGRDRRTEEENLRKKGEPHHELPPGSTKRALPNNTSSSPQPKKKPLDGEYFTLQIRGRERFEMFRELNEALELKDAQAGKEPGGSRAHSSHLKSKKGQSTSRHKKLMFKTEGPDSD
smiles,measurement,setting,value
CCCCCCCCS(=O)(=O)Cl,outcome,[1],inactive
same,outcome,[2],inactive
same,outcome,[3],inactive
same,outcome,[4],inactive
same,outcome,[5],inactive
same,outcome,[6],inactive
same,outcome,[7],inactive
N=C1N=C(N)c2cc3ccccc3cc21,AC50,[1],23.6 µM (active)
same,AC50,[2],11.6 µM (active)
same,AC50,[3],38.5 µM (active)
same,AC50,[4],18.5 µM (active)
same,AC50,[5],21 µM (active)
same,AC50,[6],27.4 µM (active)
same,AC50,[7],19.8 µM (active)
Cc1ccc2c(n1)Oc1ccc(C(C)C(=O)OCC(=O)N(C)C)cc1C2 (stereo unspecified),outcome,[1],inactive
same,outcome,[2],inactive
same,outcome,[3],inactive
same,outcome,[4],inactive
same,outcome,[5],inactive
same,outcome,[6],inactive
CC1(C)S[C@@H]2[C@H](NC(=O)[C@H](N)c3ccccc3)C(=O)N2[C@H]1C(=O)OCOC(=O)[C@@H]1N2C(=O)C[C@H]2S(=O)(=O)C1(C)C,outcome,[1],inactive
same,outcome,[2],inactive
same,outcome,[3],inactive
same,outcome,[4],inactive
same,outcome,[5],inactive
same,outcome,[6],inactive
same,outcome,[7],inactive
CO[C@H]1/C=C/O[C@@]2(C)Oc3c(C)c(O)c4c(O)c(c5c(c4c3C2=O)=NC2(CCN(CC(C)C)CC2)N=5)NC(=O)/C(C)=C\C=C\[C@H](C)[C@H](O)[C@@H](C)[C@@H](O)[C@@H](C)[C@H](OC(C)=O)[C@@H]1C,outcome,[1],inactive
same,outcome,[2],inactive
same,outcome,[3],inactive
same,outcome,[4],inactive
same,outcome,[5],inactive
same,outcome,[6],inactive
same,outcome,[7],inactive
CC/C=C\C/C=C\C/C=C\C/C=C\C/C=C\CCCC(=O)O,outcome,[1],inactive
same,outcome,[2],inactive
same,outcome,[3],inactive
same,outcome,[4],inactive
same,outcome,[5],inactive
same,outcome,[6],inactive
same,outcome,[7],inactive
CC(=O)OC(C)OC(=O)C(C)c1ccc(-c2ccccc2)c(F)c1 (stereo unspecified),outcome,[1],inactive
same,outcome,[2],inactive
same,outcome,[3],inactive
same,outcome,[4],inactive
same,outcome,[5],inactive
same,outcome,[6],inactive
same,outcome,[7],inactive
Cc1ncc(CSSCc2cnc(C)c(O)c2CO)c(CO)c1O,outcome,[1],inactive
same,outcome,[2],inactive
same,outcome,[3],inactive
same,outcome,[4],inactive
same,outcome,[5],inactive
same,outcome,[6],inactive
same,outcome,[7],inactive
CC(O)C(CO)C(C)O (stereo unspecified),outcome,[1],inactive
same,outcome,[2],inactive
same,outcome,[3],inactive
same,outcome,[4],inactive
same,outcome,[5],inactive
same,outcome,[6],inactive
same,outcome,[7],inactive
CC(C)NNC(=O)c1ccncc1,outcome,[1],inactive
same,outcome,[2],inactive
same,outcome,[3],inactive
same,outcome,[4],inactive
same,outcome,[5],inactive
same,outcome,[6],inactive
same,outcome,[7],inactive
O=C(O)CCCCCC(=O)O,outcome,[1],inactive
same,outcome,[2],inactive
same,outcome,[3],inactive
same,outcome,[4],inactive
same,outcome,[5],inactive
same,outcome,[6],inactive
same,outcome,[7],inactive
CC(C)=CCOc1ccc(/C=C/C(=O)c2ccc(OCC=C(C)C)cc2OCC(=O)O)cc1,AC50,[1],8 µM (active)
same,AC50,[2],6.92 µM (active)
same,AC50,[3],14.9 µM (active)
same,AC50,[4],13.8 µM (active)
same,AC50,[5],7.92 µM (active)
same,outcome,[6],inactive
same,AC50,[7],7.21 µM (active)
C=C[C@]1(C)C[C@@H](OC(=O)CSC(C)(C)CNC(=O)[C@H](N)C(C)C)[C@]2(C)[C@H](C)CC[C@]3(CCC(=O)[C@H]32)[C@@H](C)[C@@H]1O,outcome,[1],inactive
same,outcome,[2],inactive
same,outcome,[3],inactive
same,outcome,[4],inactive
same,outcome,[5],inactive
same,outcome,[6],inactive
same,outcome,[7],inactive
CC(C)(C(=O)O)c1ccc(C(O)CCCN2CCC(C(O)(c3ccccc3)c3ccccc3)CC2)cc1 (stereo unspecified),outcome,[1],inactive
same,outcome,[2],inactive
same,outcome,[3],inactive
same,outcome,[4],inactive
same,outcome,[5],inactive
same,outcome,[6],inactive
same,outcome,[7],inactive
O=[N+]([O-])c1cccc(I)c1,outcome,[1],inactive
same,outcome,[2],inactive
same,outcome,[3],inactive
same,outcome,[4],inactive
same,outcome,[5],inactive
same,outcome,[6],inactive
same,outcome,[7],inactive
CN(C/C=C/C#CC(C)(C)C)Cc1cccc2ccccc12,outcome,[1],inactive
same,outcome,[2],inactive
same,outcome,[3],inactive
same,outcome,[4],inactive
same,outcome,[5],inactive
same,outcome,[6],inactive
same,outcome,[7],inactive
COc1ccccc1N1CCN(CC(O)COc2cccc3ccccc23)CC1 (stereo unspecified),outcome,[1],inactive
same,outcome,[2],inactive
same,outcome,[3],inactive
same,outcome,[4],inactive
same,AC50,[5],23 µM (active)
same,outcome,[6],inactive
same,outcome,[7],inactive
Cc1cccc(C)c1NC(=O)c1ccccc1C(=O)O,outcome,[1],inactive
same,outcome,[2],inactive
same,outcome,[3],inactive
same,outcome,[4],inactive
same,outcome,[5],inactive
same,outcome,[6],inactive
same,outcome,[7],inactive
C[Si](NC1CCCCC1)(NC1CCCCC1)NC1CCCCC1,outcome,[1],inactive
same,outcome,[2],inactive
same,outcome,[3],inactive
same,outcome,[4],inactive
same,AC50,[5],88.8 µM (active)
same,outcome,[6],inactive
same,outcome,[7],inactive
CC1(C)CC(N)CC(C)(C)N1,outcome,[1],inactive
same,outcome,[2],inactive
same,outcome,[3],inactive
same,outcome,[4],inactive
same,outcome,[5],inactive
same,outcome,[6],inactive
same,outcome,[7],inactive
same,outcome,[8],inactive
CN1C(=O)OC(C)(C)C1=O,outcome,[1],inactive
same,outcome,[2],inactive
same,outcome,[3],inactive
same,outcome,[4],inactive
same,outcome,[5],inactive
same,outcome,[6],inactive
same,outcome,[7],inactive
CCCCCCCCCI,outcome,[1],inactive
same,outcome,[2],inactive
same,outcome,[3],inactive
same,outcome,[4],inactive
same,outcome,[5],inactive
same,outcome,[6],inactive
same,outcome,[7],inactive
Cc1cc(C(C)(C)C)c(O)c(C)c1Cn1c(=O)n(Cc2c(C)cc(C(C)(C)C)c(O)c2C)c(=O)n(Cc2c(C)cc(C(C)(C)C)c(O)c2C)c1=O,outcome,[1],inactive
same,outcome,[2],inactive
same,outcome,[3],inactive
same,AC50,[4],56.3 µM (active)
same,outcome,[5],inactive
same,outcome,[6],inactive
same,outcome,[7],inactive
COc1cc(C)nc(-n2nc(C)cc2OC)n1,outcome,[1],inactive
same,outcome,[2],inactive
same,outcome,[3],inactive
same,outcome,[4],inactive
same,outcome,[5],inactive
same,outcome,[6],inactive
same,outcome,[7],inactive
OC(CN1CCC(Cc2ccc(F)cc2)CC1)c1ccc(Cl)cc1 (stereo unspecified),outcome,[1],inactive
same,outcome,[2],inactive
same,outcome,[3],inactive
same,outcome,[4],inactive
same,outcome,[5],inactive
same,outcome,[6],inactive
same,outcome,[7],inactive
OC(CCN1CCCC1)(c1ccccc1)C1CCCCC1 (stereo unspecified),outcome,[1],inactive
same,outcome,[2],inactive
same,outcome,[3],inactive
same,outcome,[4],inactive
same,outcome,[5],inactive
same,outcome,[6],inactive
same,outcome,[7],inactive
Cc1nc2ccccn2c(=O)c1CCN1CCC(C(=O)c2ccc(F)cc2)CC1,outcome,[1],inactive
same,outcome,[2],inactive
same,outcome,[3],inactive
same,outcome,[4],inactive
same,outcome,[5],inactive
same,outcome,[6],inactive
same,outcome,[7],inactive
CNC(=O)CN(CCN(CCN(CC(=O)[O-])CC(=O)NC)CC(=O)[O-])CC(=O)[O-].O.[Gd+3],outcome,[1],inactive
same,outcome,[2],inactive
same,outcome,[3],inactive
same,outcome,[4],inactive
same,outcome,[5],inactive
same,outcome,[6],inactive
same,outcome,[7],inactive
